{"source": "paper PMC4336329", "about": "(PLoS ONE, 2015)", "note": "Screen size: about 310,000 compounds; about 14,000 (4.5%) showed an effect of 50% or more. Effects have a minus sign here. Many of the other results were omitted from the sample, so strong results are more common in it than they were.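 Also: peak tail current of the secondary pulse compared with the same well before compound.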", "data": [{"biological_target": "human ether-à-go-go-related gene (hERG) potassium channel (human, UniProt Q12809)", "sequence (Q12809 whole entry, looked up)": "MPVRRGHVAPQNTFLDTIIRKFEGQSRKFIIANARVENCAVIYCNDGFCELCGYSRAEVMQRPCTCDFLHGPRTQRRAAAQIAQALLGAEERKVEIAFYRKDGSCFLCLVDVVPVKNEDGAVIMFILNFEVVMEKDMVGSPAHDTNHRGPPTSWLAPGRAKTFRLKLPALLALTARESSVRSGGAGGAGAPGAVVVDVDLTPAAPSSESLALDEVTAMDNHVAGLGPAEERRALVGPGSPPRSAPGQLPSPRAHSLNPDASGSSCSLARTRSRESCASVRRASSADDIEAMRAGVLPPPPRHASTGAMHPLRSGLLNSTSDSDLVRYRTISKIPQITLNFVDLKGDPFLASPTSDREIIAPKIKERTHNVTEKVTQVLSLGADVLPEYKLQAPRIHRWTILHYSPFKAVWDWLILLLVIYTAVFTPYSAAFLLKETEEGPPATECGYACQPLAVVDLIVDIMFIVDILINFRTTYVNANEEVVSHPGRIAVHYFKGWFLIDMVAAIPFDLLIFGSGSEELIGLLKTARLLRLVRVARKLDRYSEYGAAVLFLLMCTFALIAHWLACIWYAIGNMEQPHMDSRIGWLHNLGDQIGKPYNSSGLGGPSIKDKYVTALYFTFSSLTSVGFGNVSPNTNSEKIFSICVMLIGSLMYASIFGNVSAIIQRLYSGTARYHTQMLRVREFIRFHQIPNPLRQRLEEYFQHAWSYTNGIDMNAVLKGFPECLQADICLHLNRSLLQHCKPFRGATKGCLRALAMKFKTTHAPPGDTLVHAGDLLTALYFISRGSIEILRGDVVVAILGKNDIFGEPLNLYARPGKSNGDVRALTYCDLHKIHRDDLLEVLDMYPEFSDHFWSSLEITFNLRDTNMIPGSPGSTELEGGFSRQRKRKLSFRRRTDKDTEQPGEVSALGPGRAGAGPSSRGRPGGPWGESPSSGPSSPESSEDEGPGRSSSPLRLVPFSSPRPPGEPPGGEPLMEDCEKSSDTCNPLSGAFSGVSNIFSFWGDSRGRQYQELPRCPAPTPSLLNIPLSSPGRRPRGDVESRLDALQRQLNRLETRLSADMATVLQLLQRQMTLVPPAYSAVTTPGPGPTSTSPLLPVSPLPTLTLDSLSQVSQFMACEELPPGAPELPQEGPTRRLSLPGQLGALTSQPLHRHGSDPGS", "experiment": "primary screen, population patch clamp on CHO cells stably expressing hERG; higher = less effect of the substance", "units": {"hERG current change (%, negative = inhibition) at 10uM": "%"}, "values": [{"smiles": "COc1cc(/C=N/Nc2ccc([N+](=O)[O-])cc2S(=O)(=O)N2CCOCC2)cc(OC)c1OC", "hERG current change (%, negative = inhibition) at 10uM": -3.33}, {"smiles": "COc1ccc(/C=N/NC(=O)c2ccccc2OC)cc1COc1ccccc1[N+](=O)[O-]", "hERG current change (%, negative = inhibition) at 10uM": 8.94}, {"smiles": "CN1CCN(C2Cc3ccc(F)cc3Sc3cc(F)c(Cl)cc32)CC1.CS(=O)(=O)O.O", "note": "(stereo not shown)", "hERG current change (%, negative = inhibition) at 10uM": -77.3}, {"smiles": "COC(c1ccccc1)c1nnc(CCC(=O)NC2C3CC4CC(C3)CC2C4)o1", "note": "(stereo not shown)", "hERG current change (%, negative = inhibition) at 10uM": -3.85}, {"smiles": "COc1ccc(CCNC(=O)CCc2nc3ccccc3[nH]2)cc1OC", "hERG current change (%, negative = inhibition) at 10uM": -7.59}, {"smiles": "CCn1cc(CN2CCC(C(=O)Nc3cccc(-c4cscn4)c3)CC2)cn1", "hERG current change (%, negative = inhibition) at 10uM": -15.4}, {"smiles": "CC(=O)Oc1ccc(/C=C2/SC(=S)N(Cc3ccccc3)C2=O)cc1", "hERG current change (%, negative = inhibition) at 10uM": 10.2}, {"smiles": "Cn1cc(C(=O)c2ccc(Cl)cc2Cl)cc1C(=O)N/N=C(\\N)COc1cccc(C(F)(F)F)c1", "hERG current change (%, negative = inhibition) at 10uM": -4.61}, {"smiles": "OCC1CCCN(C2CCN(Cc3nc(Cc4cccc(C(F)(F)F)c4)no3)CC2)C1", "note": "(stereo not shown)", "hERG current change (%, negative = inhibition) at 10uM": -74.1}, {"smiles": "O=C(Cn1cnc2c(nc3n2CCCCC3)c1=O)Nc1cccc(C(F)(F)F)c1", "hERG current change (%, negative = inhibition) at 10uM": -52.3}, {"smiles": "O=C(CCc1nnc(CCc2ccccc2)o1)N1CCCCC1CCn1cccn1", "note": "(stereo not shown)", "hERG current change (%, negative = inhibition) at 10uM": -51.1}, {"smiles": "O=C(Nc1cccc(S(=O)(=O)Nc2ccccc2Cl)c1)c1ccc(Cl)nc1", "hERG current change (%, negative = inhibition) at 10uM": -8.9}, {"smiles": "O=C1c2ccccc2C(=O)N1CC(O)COCc1ccccc1", "note": "(stereo not shown)", "hERG current change (%, negative = inhibition) at 10uM": 19.4}, {"smiles": "COc1cccc(CNn2c(-c3cccc(C)c3)nc3ccccc3c2=O)c1", "hERG current change (%, negative = inhibition) at 10uM": -9.77}, {"smiles": "COc1ccccc1NC(=S)N1C2CCC1CC(NC(=O)NC13CC4CC(CC(C4)C1)C3)C2", "note": "(stereo not shown)", "hERG current change (%, negative = inhibition) at 10uM": -2.49}, {"smiles": "COc1cc2c(cc1NC(=O)/C=C/c1ccccc1)oc1ccccc12", "hERG current change (%, negative = inhibition) at 10uM": 18.8}, {"smiles": "O=C(NNC(=O)c1ccncc1)Nc1ccc([N+](=O)[O-])cc1", "hERG current change (%, negative = inhibition) at 10uM": 11.2}, {"smiles": "CCOc1ccc(/C=C2/Sc3ccc(C(=O)N4CCN(C(=O)c5ccco5)CC4)cc3N(C)C2=O)cc1OC", "hERG current change (%, negative = inhibition) at 10uM": -53.9}, {"smiles": "CN1CCN(c2c(F)cc([N+](=O)[O-])c(N)c2Br)CC1", "hERG current change (%, negative = inhibition) at 10uM": -45.3}, {"smiles": "CC(C)C(NC(=O)C1CCCCC1)C(=O)Nc1ccc2c(c1)OCCO2", "note": "(stereo not shown)", "hERG current change (%, negative = inhibition) at 10uM": -1.07}, {"smiles": "O=C(NCc1ccccc1)Nc1cccn(Cc2ccccc2Cl)c1=O", "hERG current change (%, negative = inhibition) at 10uM": 18.8}, {"smiles": "O=C(O)C(=O)O.O=C(c1cccc(Cl)c1)N1CCN(Cc2c[nH]c3ccccc23)CC1", "hERG current change (%, negative = inhibition) at 10uM": -20.4}]}]}
